Screening results as filed in PubChem BioAssay.
Avidin bead fluor: compound fluoresces at 488/530 nm on avidin beads. compound fluorescence 488/530 nm, flow cytometry; stronger effect = higher value. AID 1775. fluorescence (KMESF) at 10 µM. 220,000 tested, 0.38% active; in the data active = fluorescence above about 47
RGS8-Gao: modulates binding of RGS8 to human Galphao; P09471; multiplexed bead flow cytometry; actives lie on both sides; 220,000 tested, 0.34% active; response (percent of control binding), % at 10 µM; in the data active = response below about 60% or above about 140%; inactive = in between;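 also: Galphao activated as the GDP aluminium fluoride complex binding bead-coupled RGS8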
Target sequence (P09471 whole entry, looked up): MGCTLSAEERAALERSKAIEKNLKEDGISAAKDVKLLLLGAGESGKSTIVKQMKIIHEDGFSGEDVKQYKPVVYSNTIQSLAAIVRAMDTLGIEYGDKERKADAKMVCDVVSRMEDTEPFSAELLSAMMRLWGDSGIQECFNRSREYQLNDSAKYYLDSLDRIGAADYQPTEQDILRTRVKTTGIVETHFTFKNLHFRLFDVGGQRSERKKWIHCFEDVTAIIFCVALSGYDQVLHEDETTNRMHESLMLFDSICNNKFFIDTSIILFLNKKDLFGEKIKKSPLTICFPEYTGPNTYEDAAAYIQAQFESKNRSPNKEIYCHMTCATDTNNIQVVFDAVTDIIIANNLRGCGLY
RGS16-Gao: modulates binding between human RGS16 and Galphao | bead-based flow cytometry RGS16-Galphao binding, fluorescence; actives lie on both sides | binding response (% of control), % at 10 µM | 220,000 tested, 0.38% active | AID 1441; call rule not given here;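 also: Galphao activated by GDP with aluminum fluoride before binding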
GSH fluor: compound fluoresces at 488/530 nm on GSH beads; GSH beads flow cytometry, compound fluorescence 488/530 nm; stronger effect = higher value; fluorescence (KMESF) at 10 µM; 190,000 tested, 0.25% active; in the data active = fluorescence above about 89;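 also: glutathione beads carrying GST-tagged Bcl family fusion proteins plus one bare bead set; values are compound well signal with DMSO vehicle wells as background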
RGS7-Gao: human RGS7-Galphao interaction regulation | Multiplexed bead flow cytometry, RGS7-Galphao binding; actives lie on both sides | AID 1439 | binding response (% of control), % at 10 µM | 220,000 tested, 0.35% active | P09471; in the data active = binding response below about 49% or above about 150%; inconclusive = no clear call, values can overlap the other calls; inactive = in between;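 also: fluorescent Galphao held in activated GDP-AlF4 state binding bead-coupled RGS7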
RGS4-Gao reg: human RGS4-Galphao interaction regulation; Multiplexed bead flow cytometry, RGS4-Galphao binding; actives lie on both sides; AID 1415; P09471; binding response (% of control), % at 10 µM; 220,000 tested, 0.33% active; in the data active = binding response below about 49% or above about 150%; inactive = in between;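 also: fluorescent Galphao activated with aluminum fluoride binding bead-coupled RGS4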
* hit, by the source's call; ? = inconclusive; nt = no result shown; + = active, no number; [ ] = remark or other dose. This is a sample that favours compounds with a hit; in the whole collection about 1.2% have one here.

SMILES	Avidin bead fluor	RGS8-Gao	RGS16-Gao	GSH fluor	RGS7-Gao	RGS4-Gao reg
Cc1nn(C)c(C(=O)N2CCOCC2)c1Cl	5	100	96	13	100	102
CCO[C@@H]1OC(C(=O)N2CCN(Cc3ccc4c(c3)OCO4)CC2)=C[C@H](c2csc3ccccc23)[C@H]1CCCO	7	101	101	17	100	104
COc1c(Cl)cc(Br)c(OC)c1C(=O)NC(=O)Nc1nc(C)cc(C)n1	7	96	95	nt	?	93
O=C1NCCN/C1=C\C(=O)c1ccc(Cl)cc1	6	101	97	nt	?	101
C(=N\c1nc2ccccc2n1CCN1CCCCC1)/c1cccs1	5	104	73	270*	108	106
CC(=O)c1ccc(NC(=O)c2ccc(C)c(Br)c2)cc1	7	93	60	18	92	98
CCOC(=O)N1CCC(NC(=O)c2cnc3n(c2=O)CCS3)CC1	-2	2.7*	-13*	18	-21*	-14*
CC(=O)Cc1nsc(NC(=O)c2ccc(-c3cc(C(F)(F)F)ccc3Cl)o2)n1	8	103	100	50	100	102
Cc1cccc(OCc2nnc(SCC(=O)c3ccccc3)o2)c1	64*	98	104	14	130	105
CC(=O)NCCNS(=O)(=O)c1ccc(C)c([N+](=O)[O-])c1	5	108	113	nt	118	115
CC(=O)Nc1ccc(OCC(O)Cn2nc(C)c(C(C)=O)c2C)cc1 (stereo not drawn)	73*	98	103	24	149	108
O=C(NCCCN1CCOCC1)c1ccc2c(c1)N(Cc1ccccc1)CCS2	5	100	98	nt	?	102
O=C(Nc1ccc(Cl)cc1)C1=Cc2cc(Cl)ccc2OC1	48*	97	102	13	104	101
O=C(CSc1nnc(-c2c[nH]c3ccccc23)o1)N1CCCCC1	57*	102	97	24	115	101
Cn1cnc2c(=O)[nH]cc([N+](=O)[O-])c21	62*	106	115	8	118	112
COc1ccc(N(CC(=O)NC2CCCCC2)C(=O)CCCC(=O)Nc2ccccn2)c(OC)c1	84*	103	103	14	132	114
O=C(N/N=C/c1ccc(-c2ccc(S(=O)(=O)Nc3ncccn3)cc2)o1)c1cc2ccccc2cc1O	50*	100	101	28	102	112
O=C(NCc1cccnc1)c1ccc(Br)s1	9	101	107	nt	?	103
Nc1nonc1/C(=N/O)N1CCN(CCO)CC1	9	98	101	261*	98	102
CN(C(=O)Nc1ccc(C(C)(C)C)cc1)C1CCCCC1	70*	98	99	nt	?	112
O=C(NC1CCCCC1)C(c1ccco1)N(C(=O)c1csnn1)C1CCCC1 (stereo not drawn)	3	28*	26	30	29*	36*
Cc1ccc(NC(=O)C2CC(Cl)=CCC2C(=O)O)c([N+](=O)[O-])c1 (stereo not drawn)	11	100	96	11	93	101
COc1ccc(NC(=O)CSc2ccc(F)cc2)cc1S(=O)(=O)N1CCCCC1	3	103	102	8	106	104
CCC(C(=O)Nc1ccc(C(=O)N2CCCC2)cc1)c1ccccc1 (stereo not drawn)	14	103	104	10	101	101
CCCN(CCC)S(=O)(=O)c1ccc(NS(=O)(=O)c2ccc(F)cc2)cc1	52*	99	101	19	110	102
SMILES	Avidin bead fluor	RGS8-Gao	RGS16-Gao	GSH fluor	RGS7-Gao	RGS4-Gao reg
CCOC(=O)N1CCN(Cc2cc(=O)oc3ccc(Cl)cc23)CC1	7	102	102	267*	102	102
Cc1cc(N2CCOCC2)nc(NCc2ccccc2)n1	5	132	231	259*	120	122
Cc1ccc(-c2nc(-c3cccnc3)no2)cc1	56*	95	87	27	146	102
Cc1cccc(OCC(=O)N(C)CCc2ccccn2)c1	47*	101	101	22	105	101
Cc1ccc(N(CC(=O)NCc2ccco2)C(=O)CCC(=O)Nc2ccccn2)cc1C	8	98	104	254*	99	100
O=C(NCc1ccccc1)c1c[nH]c2cc3c(cc2c1=O)OCCO3	5	92	74	89*	96	92
COc1ccccc1N1CCN(C(=O)CSc2nc(C)c(Cc3ccccc3)c(=O)[nH]2)CC1	78*	101	104	15	123	108
CCc1ccc(S(=O)(=O)/N=C2\C=CC(=O)c3ccccc32)cc1	11	87	78	10	89	93
O=C1/C(=C\c2ccc(O)c(O)c2)C(c2ccccc2)=NN1c1ccccc1	9	69	64	11	55	62
CCC(=O)c1c(NC(CC)CO)cc(C)oc1=O (stereo not drawn)	8	90	90	11	87	86
CN(CCO)c1ccc(-c2nn(C)c(=O)c3ccccc23)cc1[N+](=O)[O-]	6	101	98	nt	?	100
O=C1C=C(NCCOC23CC4CC(CC(C4)C2)C3)C2(CCCCC2)O1	11	101	103	14	96	100
O=C(O)c1ccccc1NS(=O)(=O)c1ccc2c3c(cccc13)C(=O)N2	75*	104	108	19	133	114
Cc1sc2c(c1C)C(=O)/C(=C\Nc1ccncc1)S(=O)(=O)N2C	3	100	98	nt	?	102
Cc1cc2nc(-c3ccc(SCC(=O)Nc4ccc5c(c4)OCCO5)nc3)[nH]c2cc1C	53*	101	101	11	109	101
O=C(Nc1ccc2c(c1)OCO2)[C@@H]1[C@@H]2C(=O)N(C3CCCCC3)C(=O)[C@@H]2C2c3ccccc3C=CN21 (stereo partly drawn)	8	84	101	237*	81	110
CCn1c(CSc2nc3ccccc3s2)nnc1SCC(=O)c1ccc(O)c(O)c1	4	76	65	268*	67	68
Cc1cc(NC(=O)C2(c3ccccc3)CCCC2)no1	59*	113	160	16	135	136
O=C(N/C(=C/c1cccc([N+](=O)[O-])c1)C(=O)N1CCCCC1)c1cccs1	13	106	110	7	98	101
CCCN1C2CCCC1CC(NC(=S)Nc1cc(C)cc(C)c1)C2 (stereo not drawn)	12	100	105	18	98	102
CCn1c(N)c(C(=O)NC)sc1=S	8	69	44	87*	126	99
O=C(Nc1sc(-c2ccccc2)cc1C(=O)O)c1ccccc1	6	105	109	nt	?	108
O=C(O)C1C2CCCCC2=C2CCCCC2C1C(=O)c1ccccc1 (stereo not drawn)	7	97	96	nt	?	97
